About 980 (39%) of roughly 2,500 compounds were called active.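 The calls were made as follows: active = mean inhibition at 5 µM reaching about 45% (limit read from the data); inactive = the rest.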 These entries were drawn from the full list.

This test can be described thus: Gli-SUFU pathway antagonists, confirmation, single concentration, luciferase luminescence, Sufu-KO-LIGHT cells (AID 602428).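 Also: plate controls were DMSO-treated cells for no effect and wells lacking cells for full effect.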 The conditions noted are these: Gli luciferase reporter, at 5 µM, stronger effect = higher value. A general note: A reporter such as luciferase makes a cellular process visible.
The term inhibition denotes the relative decrease from the control value, in per cent. For the compound `O=C(Nc1cc2c3c(c1)C1CCCC1CN3CC1CCCC21)c1ccc([N+](=O)[O-])cc1` (stereo not drawn), the inhibition is 79% (active).
On to `Cc1ccc(-c2nc3c(cnn3-c3ccccc3)c(=O)o2)cc1`, for which the inhibition was 38.2% (inactive).
With `CC(=O)Nc1ccc(NC(=O)c2ccc3c(c2)C(=O)N(c2ccccc2C)C3=O)cc1`, the inhibition was 28.9% (inactive).
As for `CCOC(=O)c1ccc(NC(=O)Cn2cnc3cc(C)c(C)cc32)cc1`, the inhibition is 76.1% (active).
With `CN(C)C(CNC(=O)Cc1ccc([N+](=O)[O-])cc1)c1ccccc1` (stereo not drawn), the inhibition was 16.5% (inactive).
The figure for `C=CCn1c(SCC(=O)CC(=O)OCC)nc2cc(C(=O)N3CCC(C(N)=O)CC3)ccc2c1=O` is 20.4% (inactive).
With `CC(=O)OCCC(C)C`, the inhibition was 21.6% (inactive).
The figure for `Cc1nn(C)c(Cl)c1CN1CCC(n2nccc2NC(=O)C2CCCC2)CC1` is 14% (inactive); for `N#Cc1ccc(C(=O)Nc2nc(-c3cccs3)c(C(=O)C(F)(F)F)s2)cc1` it is 66% (active).
The value for `Cc1ccc(-c2nc(CSCC(=O)NC3CCN(Cc4ccccc4)CC3)c(C)o2)cc1` was 23.9% (inactive).
The value for `O=C(Nc1ccnn1C1CCN(C/C=C/c2ccc(F)cc2)CC1)C1CCCC1` was 21.9% (inactive); that for `COCCn1c(CN2CCC(Cc3ccccc3)CC2)nc2c1c(=O)n(C)c(=O)n2C` was 58.7% (active).
Consider `Cc1ccc(C(=O)C[n+]2cc(-c3ccccc3)n3c2CCCCC3)cc1`, for which the inhibition was 70.7% (active).
Consider `O=[N+]([O-])c1ccc(N2CCN(CC(O)COc3ccccc3)CC2)cc1` (stereo not drawn), for which the inhibition is 27.5% (inactive).
The value for `COC(=O)c1ccc(CSc2nnc(N)s2)o1` was 37.1% (inactive); that for `O=C(c1cc(Cl)cc(Cl)c1)N1CCC(=O)N(C(COCc2ccccc2)Cc2ccccc2)CC1` (stereo not drawn) was 7.41% (inactive).
For `Cc1nonc1C1CCCN1C(=O)c1cc(COc2cccc(C(F)(F)F)c2)on1` (stereo not drawn), the inhibition was 26.7% (inactive).
The value for `O=C(Cn1cc(C(=O)C2CC2)c2ccccc21)Nc1ccccc1Cl` was 60.3% (active); that for `COc1ccccc1CNC(=O)C1CCN(c2nc3ccccc3o2)CC1` was 25.9% (inactive); that for `CCCOc1ccc(Cc2c(Cl)nc(SC)nc2NC)cc1` was 60.5% (active).
With `COC(=O)c1ccccc1NC(=O)C1(S(=O)(=O)c2ccc(Cl)cc2)CC1`, the inhibition was 15.8% (inactive).
The figure for `CCc1ccc(C2C(C#N)=C(N)N(N3CCOCC3)C3=C2C(=O)CC(C)(C)C3)s1` (stereo not drawn) is 7.97% (inactive).
The figure for `CN(c1ccc2nc3ccccc3c(=O)n2n1)C1CCCCC1` is 79.3% (active); for `O=C1/C(=C\c2cccnc2)CN(Cc2ccccc2)C/C1=C\c1cccnc1` it is 19.9% (inactive).
Regarding `CC(C)c1ccc(OCC(O)CN2CCN(c3ccccn3)CC2)cc1` (stereo not drawn), the inhibition is 10.6% (inactive).
As for `CC1CC2=C(CC1/C=N/NC(N)=S)C(C)(C)CCC2` (stereo not drawn), the inhibition is 49.3% (active).
With `Cc1ccc(NC(=S)Nc2ccc(F)cc2)cc1`, the inhibition is -13.7% (inactive).
The value for `N#CC(C#N)=CN=c1ccn(Cc2ccc(Cl)cc2Cl)cc1` was 50.9% (active).
The figure for `CCCc1nc(N)nc2c1C(=O)CC(C)(C)C2` is 16.9% (inactive); for `CCCC1=Nc2cc(C(=O)NCc3ccco3)ccc2Sc2ccccc21` it is 31.8% (inactive); for `CC(C)(CNC(=O)c1ccc(Cl)c(S(=O)(=O)N2CCc3ccccc3C2)c1)N1CCOCC1` it is 22.8% (inactive).
The value for `CC(=O)N1CCCc2cc(S(=O)(=O)N3CCCC(C(=O)N4CCN(c5cccc(Cl)c5)CC4)C3)ccc21` (stereo not drawn) was 66.9% (active); that for `CC(C)Oc1ccc(CN2CCC(n3nccc3NC(=O)c3cccnc3)CC2)cc1` was 23.4% (inactive).
In the case of `CN(C)c1cc[n+](Cc2ccccc2)cc1`, the inhibition was 53% (active).
Turning to `COc1ccc(C(=O)NC2CCCc3c2cnn3-c2cccc(C)c2C)c(OC)n1` (stereo not drawn), the inhibition is 51.3% (active).
The figure for `COc1ccc2nc(SCC(=O)Nc3c(C)cc(C)cc3C)[nH]c2c1` is 23.1% (inactive).
The value for `Nc1ccc(C(=O)N2CCN(S(=O)(=O)c3ccc(Cl)cc3)CC2)cc1[N+](=O)[O-]` was 17.8% (inactive); that for `CC1(C)CC(=O)c2c(n(S(=O)(=O)c3ccccc3)c3ccc(NS(=O)(=O)c4ccccc4)cc23)C1` was 19.1% (inactive); that for `Cc1ccsc1C(=O)OCC(=O)c1cc(C)n(CC2CCCO2)c1C` (stereo not drawn) was 85.5% (active).
The figure for `O=C(CN1C(=O)c2ccccc2S1(=O)=O)N1CCc2ccccc21` is 57.7% (active); for `Cc1ccc(Nc2nc(N3CCOCC3)nc(N3CCOCC3)n2)cc1Cl` it is 33.3% (inactive).
On to `COc1ccccc1C1C2=C(COC2=O)Nc2cc3c(cc21)OCO3` (stereo not drawn), for which the inhibition is 48.7% (active).
The figure for `O=C(NCCOCc1ccc(Cl)cc1)c1ncn[nH]1` is 9.09% (inactive).
The value for `CCCCC(=O)NC(c1ccc(OC)c(OC)c1)c1ccc2cccnc2c1O` (stereo not drawn) was 55% (active); that for `COc1ccc(C(=O)NCc2nnc(SCCOc3ccccc3)n2C)cc1` was 28.6% (inactive); that for `Brc1c(CSc2nncc3ccccc23)nc2ccccn12` was 12.7% (inactive).
Consider `CNc1nnc(-c2ccco2)s1`, for which the inhibition was 23.3% (inactive).
The value for `Cc1ccc(S(=O)(=O)N2C[C@@H]3CCCC[C@@H]3[C@@H](C)[C@H]2c2cn(Cc3ccccc3)c3ccc(F)cc23)cc1` was 83.6% (active); that for `CCOc1ccc(-n2c(O)c(/C=N/Nc3nc(C)cc(C)n3)c3ccccc3c2=O)cc1` was 78.3% (active); that for `NC(N)=Nc1nc(-c2ccccc2)c2cc(Cl)ccc2n1` was 31.6% (inactive).
The figure for `CCOc1ccc(-n2c(O)c(/C=N/c3ccnn3Cc3ccncc3)c3ccccc3c2=O)cc1` is 28% (inactive).
The value for `COc1cccc2cc(C(N)=O)/c(=N\NC(=O)c3ccccc3)oc12` was 23.9% (inactive).
Turning to `C=CCOC(=O)C1=C[C@@H](c2ccc3c(c2)OCO3)C[C@@H](OCCCCO)O1`, the inhibition was 28.9% (inactive).
As to `Cc1ccc(O)c(NC(=O)COc2cc(C)ccc2C)c1`, the inhibition is 76.8% (active).
The value for `COc1ccc(Cn2c(-c3ccc(Cl)cc3)c[n+]3ccccc23)cc1` was 63.2% (active); that for `COc1cccc(-n2cc(C(=O)O)c3ccccc3c2=O)c1` was 22.9% (inactive).
On to `COC(=O)Cc1[nH]n(-c2nc3ccccc3s2)c(=O)c1C(C)=Nc1ccc(OC)cc1`, for which the inhibition is 91.5% (active).
`O=C(CN1CCN(S(=O)(=O)c2cc(Cl)ccc2Cl)CC1)c1ccc(O)c(O)c1`: the inhibition was 22.3% (inactive).
The value for `CC(=O)c1c(C)[nH]c(C(=O)OCC(=O)Nc2sc3c(c2C#N)CCCC3)c1C` was 59% (active); that for `CN(C)CCSc1nc(N)c2c3c(sc2n1)COC(C)(C)C3` was 16.1% (inactive); that for `Cc1cc(C(=O)CSc2nc(N)cc(=O)[nH]2)c(C)n1-c1cccc(F)c1` was 55.4% (active).
As to `O=C1C=C(c2ccnc3cc(Cl)ccc23)C[C@@H](c2ccc3c(c2)OCO3)C1`, the inhibition is 61% (active).
The value for `CSc1ncccc1C(=O)Nc1nc2ccc(F)cc2s1` was 79.4% (active); that for `CCN(CCO)C(=S)Nc1cc(C(=O)OC)ccc1C(=O)OC` was 21.2% (inactive).
Consider `CN(NC(=O)c1ccccc1F)c1nc(C(F)(F)F)nc2ccccc12`, for which the inhibition is 36.6% (inactive).
The figure for `Cc1cccc2nc(CSc3nc4[nH]ncc4c(=O)n3-c3cccc(Cl)c3)cc(=O)n12` is 64.1% (active); for `O=C(NC1CCN(C(=S)Nc2ccc(Cl)cc2)CC1)C1CCCCC1` it is 10.8% (inactive); for `CC[n+]1c(C)n(-c2ccccc2)c2ccc(NC(C)=O)cc21` it is 80.2% (active).
The figure for `C=CCNC(=S)/N=c1/ccccn1Cc1ccccc1` is 50.8% (active); for `COc1ccc(/C=N/N=C2/C(=O)Nc3ccccc32)cc1O` it is 21.9% (inactive); for `Cc1ccccc1C(=O)NC(=S)Nc1ccc(N2CCN(C(=O)c3ccccc3)CC2)cc1` it is 64.5% (active).
The figure for `O=C(Nc1nc2ccc([N+](=O)[O-])cc2s1)c1ccc(S(=O)(=O)N2CCCc3ccccc32)cc1` is 82.2% (active); for `COc1ccc(NC(=O)[C@H](NC(=O)[C@@H]2Cc3ccccc3CN2)c2ccccc2)cc1` it is 17.9% (inactive).
For `Cc1cc(C)c(SCCc2ccncc2)c(C)c1`, the inhibition is 27% (inactive).
With `c1ccc(-n2nnnc2N2CCOCC2)cc1`, the inhibition is 6.89% (inactive).
In the case of `Cc1cc(NC(=O)c2cccc(N3C(=O)CCC3=O)c2)no1`, the inhibition was 20.1% (inactive).
With `CN(C)CCN(C(=O)C1CCCCC1)c1nc2cc3c(cc2s1)OCO3`, the inhibition is 14.1% (inactive).
As to `Cn1c(=O)c2c(nc(NCCc3ccccc3)n2Cc2ccccc2)n(C)c1=O`, the inhibition was 57.1% (active).
The figure for `O=C(O)CCCn1cc(NC(=O)COc2cccc(Cl)c2)cn1` is 12.9% (inactive); for `CC(=O)Nc1cccc(OCC(=O)/C=C2\N(C)c3ccccc3C2(C)C)c1` it is 54.9% (active); for `Cc1ccc(S(=O)(=O)NC(C)C(=O)Nc2ccccc2C(=O)N2CCCC2)cc1` (stereo not drawn) it is 14.3% (inactive).
The figure for `COc1ccccc1CCNC(=O)C(=O)NCCC1CCCCN1S(=O)(=O)c1cccs1` (stereo not drawn) is 48.8% (active); for `C=CCOc1nc2c(c(=O)n(C)c(=O)n2C)n1Cc1ccc(Cl)cc1Cl` it is 50.9% (active).
The value for `Cc1ccc(C)c(S(=O)(=O)N2CCN(c3ncnc4sccc34)CC2)c1` was 54% (active); that for `c1c2c(cc3sc(N4CCCCC4)nc13)OCCO2` was 34.5% (inactive).
For `Cc1c(Cl)c([N+](=O)[O-])nn1Cc1ccc(C(=O)N/N=C\c2cc(Cl)ccc2O)o1`, the inhibition is 57.9% (active).
The figure for `CCc1c(C)nc2cc(C)[nH]n2c1=O` is 29.9% (inactive); for `CNc1ccc(SC#N)cc1` it is 13.2% (inactive).
The figure for `CCCCNc1nc2c(c(=O)n(C)c(=O)n2C)n1Cc1cccc(OC)c1` is 72.5% (active); for `CCOC(=O)c1cnc(Nc2nc3ccccc3o2)nc1CSC(=S)N1CCCCC1` it is 35.3% (inactive); for `Cc1cccc(NS(=O)(=O)c2ccc(-c3cnc(C4CC4)o3)cc2)c1` it is 36.7% (inactive).
The figure for `Cc1ccc(NC(=O)CN(C)CC(=O)Nc2cccc(F)c2)cc1[N+](=O)[O-]` is 67.8% (active).
`O=c1c2ccccc2nc2n1C(CSCc1cccc(C(F)(F)F)c1)CS2` (stereo not drawn): the inhibition was 67.6% (active).

These data come from PubChem BioAssay AID602428 (Sanford-Burnham Center for Chemical Genomics, 2012).
